# Measured values: the supplement of paper PMC3484114
# ± gives the standard deviation.
# Tested on: OVCAR-3-derived ovarian cancer stem-like cells (spheroids)
# Assay: cell growth relative to untreated control; higher = more growth (less inhibition)
# Conditions: 2.29 µM; 96 h
# Method in brief: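 Percent growth was calculated against untreated wells once blanks were subtracted and Grubbs outliers removed. The cells were OVCAR-3 spheroid-derived stem-like cells, trypsinized and plated at 50,000 cells/mL in stem cell medium on ultra-low attachment 96-well plates for a 24 h preincubation. They were then exposed to compounds at 2.29 uM for 96 h at 37°C, 5% CO2, in 4 replicate wells, and viability was measured by TOX8 resazurin fluorescence (ex 560/em 590 nm) after 4 h.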
row,SMILES,cell growth
1,O=C1C=C(NCCc2ccccc2)c2ccccc2C1=O,57.3 ± 10%
2,CCCCCC(/C=C/[C@@H]1CC(=O)C[C@H]1O[Si](C)(C)C(C)(C)C)OCOCCOC (stereo partly drawn),110 ± 24%
3,CS(=O)(=O)OCCCCOS(C)(=O)=O,121 ± 16%
4,CCOC(=O)Cc1c(C)c2cc(C(=O)c3ccccc3)c(O)cc2oc1=O,98 ± 18%
5,COc1ccc2nc(C)cc(NCCCCCCCCCNc3cc(C)nc4ccc(OC)cc34)c2c1,75.9 ± 37%
6,O=C(OCC12CC3CC(CC(C3)C1)C2)c1ccc(NCc2cc(O)ccc2O)cc1,159 ± 28%
7,CC(=O)Nc1ccc(-c2nc3ccccc3s2)cc1,171 ± 32%
8,CN(C)c1ccc(/C=C/C(=O)[O-])cc1.CN(C)c1ccc(/C=C/C(=O)[O-])cc1.[Cu+2],97.6 ± 39%
